# Results: PubChem BioAssay AID1159580 (chemical genetic matrix, 2015)
# The whole screen tested about 5,500 compounds, of which about 2,000 (36%) were called active. Not shown: some 18% with an inconclusive outcome. Some of the results follow. A number with no mark means an inactive call. Cut-off read from the data, not from the text of the source: active = normalized growth mostly below about 0.91 (no sharp cut-off); inconclusive = no clear call, values can overlap the other calls; inactive = mostly above about 0.92.
# Assay: chemical genetic growth profiling, strain panel (AID 1159580);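 note: tested at 20 µM; growth read once vehicle control cultures reached saturation at 30 °C; 1 = growth at the plate median or of vehicle wells; lower values mean less growth of the strain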
# Details: growth OD
smiles,measurement,setting,value
CN1CCN(CCC=C2c3ccccc3Sc3ccc(S(=O)(=O)N(C)C)cc32)CC1,normalized growth,"S. cerevisiae deletion strains, locus YJR043C, strain POL32, hits give low values",1.01
same,normalized growth,"S. cerevisiae deletion strains, locus YJR066W, strain TOR1, hits give low values",0.922
same,normalized growth,"S. cerevisiae deletion strains, locus YKL009W, strain mrt4, hits give low values",0.971
same,normalized growth,"S. cerevisiae deletion strains, locus YKL068W, hits give low values",1.01
same,normalized growth,"S. cerevisiae deletion strains, locus YKL085W, strain MDH1 (second series), hits give low values",1
same,normalized growth,"S. cerevisiae deletion strains, locus YKL085W, strain MDH1, hits give low values",1
same,normalized growth,"S. cerevisiae deletion strains, locus YKL160W, strain elf1, hits give low values",0.97
same,normalized growth,"S. cerevisiae deletion strains, locus YKL190W, strain CNB1, hits give low values",1.02
same,normalized growth,"S. cerevisiae deletion strains, locus YKR001C, strain vps1, hits give low values",0.916
same,normalized growth,"S. cerevisiae deletion strains, locus YKR026C, strain gcn3, hits give low values",1.01
same,normalized growth,"S. cerevisiae deletion strains, locus YKR091W, strain srl3, hits give low values",1.01
same,normalized growth,"S. cerevisiae deletion strains, locus YLL001W, strain dnm1, hits give low values",0.906
same,normalized growth,"S. cerevisiae deletion strains, locus YLL026W, hits give low values",1
same,normalized growth,"S. cerevisiae deletion strains, locus YLL041C, strain sdh2, hits give low values",0.992
same,normalized growth,"S. cerevisiae deletion strains, locus YLR027C, strain aat2, hits give low values",0.982
same,normalized growth,"S. cerevisiae deletion strains, locus YLR039C, strain RIC1, hits give low values",1.27
same,normalized growth,"S. cerevisiae deletion strains, locus YLR058C, strain SHM2, hits give low values",1.01
same,normalized growth,"S. cerevisiae deletion strains, locus YLR102C, strain apc9, hits give low values",0.964
same,normalized growth,"S. cerevisiae deletion strains, locus YLR113W, strain HOG1, hits give low values",0.983
same,normalized growth,"S. cerevisiae deletion strains, locus YLR221C, strain rsa3, hits give low values",0.979
same,normalized growth,"S. cerevisiae deletion strains, locus YLR258W, strain gsy2, hits give low values",0.991
same,normalized growth,"S. cerevisiae deletion strains, locus YLR262C, strain YPT6 (second series), hits give low values",1.11
same,normalized growth,"S. cerevisiae deletion strains, locus YLR262C, strain YPT6, hits give low values",1.31
same,normalized growth,"S. cerevisiae deletion strains, locus YLR268W, strain sec22, hits give low values",0.88 (active)
same,normalized growth,"S. cerevisiae deletion strains, locus YLR320W, strain mms22, hits give low values",0.893
same,normalized growth,"S. cerevisiae deletion strains, locus YLR330W, strain CHS5, hits give low values",1
same,normalized growth,"S. cerevisiae deletion strains, locus YLR342W, strain FKS1 (second series), hits give low values",0.99
same,normalized growth,"S. cerevisiae deletion strains, locus YLR342W, strain FKS1, hits give low values",0.954
same,normalized growth,"S. cerevisiae deletion strains, locus YLR357W, strain rsc2, hits give low values",0.983
same,normalized growth,"S. cerevisiae deletion strains, locus YLR370C, strain arc18, hits give low values",0.964
same,normalized growth,"S. cerevisiae deletion strains, locus YLR371W, strain rom2, hits give low values",0.976
same,normalized growth,"S. cerevisiae deletion strains, locus YLR384C, strain iki3, hits give low values",1.02
same,normalized growth,"S. cerevisiae deletion strains, locus YLR418C, strain cdc73, hits give low values",0.764 (active)
same,normalized growth,"S. cerevisiae deletion strains, locus YML016C, strain PPZ1, hits give low values",1
same,normalized growth,"S. cerevisiae deletion strains, locus YML032C, strain rad52, hits give low values",0.896 (active)
same,normalized growth,"S. cerevisiae deletion strains, locus YML120C, strain ndi1, hits give low values",0.984
same,normalized growth,"S. cerevisiae deletion strains, locus YML124C, strain tub3, hits give low values",0.988
same,normalized growth,"S. cerevisiae deletion strains, locus YMR058W, strain fet3, hits give low values",0.954
same,normalized growth,"S. cerevisiae deletion strains, locus YMR078C, strain ctf18, hits give low values",0.983
same,normalized growth,"S. cerevisiae deletion strains, locus YMR125W, strain sto1, hits give low values",1
same,normalized growth,"S. cerevisiae deletion strains, locus YMR129W, hits give low values",1.03
same,normalized growth,"S. cerevisiae deletion strains, locus YMR205C, strain PFK2, hits give low values",0.96
same,normalized growth,"S. cerevisiae deletion strains, locus YMR223W, strain ubp8, hits give low values",0.899 (active)
same,normalized growth,"S. cerevisiae deletion strains, locus YMR231W, strain pep5, hits give low values",1.02
same,normalized growth,"S. cerevisiae deletion strains, locus YMR263W, strain SAP30, hits give low values",1.02
same,normalized growth,"S. cerevisiae deletion strains, locus YMR307W, strain GAS1, hits give low values",1.07
same,normalized growth,"S. cerevisiae deletion strains, locus YNL067W, strain RPL9B, hits give low values",1.01
same,normalized growth,"S. cerevisiae deletion strains, locus YNL071W, strain lat1, hits give low values",0.978
same,normalized growth,"S. cerevisiae deletion strains, locus YNL183C, strain NPR1, hits give low values",0.946
same,normalized growth,"S. cerevisiae deletion strains, locus YNL209W, strain ssb2, hits give low values",0.972
same,normalized growth,"S. cerevisiae deletion strains, locus YNL233W, strain BNI4, hits give low values",1
same,normalized growth,"S. cerevisiae deletion strains, locus YNL248C, strain rpa49, hits give low values",0.942
same,normalized growth,"S. cerevisiae deletion strains, locus YNL250W, strain rad50, hits give low values",0.992
same,normalized growth,"S. cerevisiae deletion strains, locus YNL271C, strain bni1, hits give low values",0.986
same,normalized growth,"S. cerevisiae deletion strains, locus YNL298W, strain CLA4, hits give low values",0.977
same,normalized growth,"S. cerevisiae deletion strains, locus YNL307C, strain MCK1, hits give low values",0.791 (active)
same,normalized growth,"S. cerevisiae deletion strains, locus YNL322C, strain KRE1 (second series), hits give low values",0.996
same,normalized growth,"S. cerevisiae deletion strains, locus YNL322C, strain KRE1, hits give low values",1.01
same,normalized growth,"S. cerevisiae deletion strains, locus YNR049C, strain mso1, hits give low values",1.01
same,normalized growth,"S. cerevisiae deletion strains, locus YNR052C, strain pop2, hits give low values",0.971
same,normalized growth,"S. cerevisiae deletion strains, locus YOL006C, strain TOP1, hits give low values",0.983
same,normalized growth,"S. cerevisiae deletion strains, locus YOL012C, strain htz1",0.994
same,normalized growth,"S. cerevisiae deletion strains, locus YOL147C, strain pex11, hits give low values",0.959
same,normalized growth,"S. cerevisiae deletion strains, locus YOR001W, strain rrp6, hits give low values",0.977
same,normalized growth,"S. cerevisiae deletion strains, locus YOR061W, strain CKA2, hits give low values",1
same,normalized growth,"S. cerevisiae deletion strains, locus YOR069W, strain VPS5, hits give low values",1.01
same,normalized growth,"S. cerevisiae deletion strains, locus YOR070C, strain gyp1, hits give low values",0.991
same,normalized growth,"S. cerevisiae deletion strains, locus YOR080W, strain dia2, hits give low values",1.03
same,normalized growth,"S. cerevisiae deletion strains, locus YOR083W, strain WHI5, hits give low values",0.937
same,normalized growth,"S. cerevisiae deletion strains, locus YOR106W, strain vam3, hits give low values",1
same,normalized growth,"S. cerevisiae deletion strains, locus YOR136W, strain idh2, hits give low values",0.981
same,normalized growth,"S. cerevisiae deletion strains, locus YOR144C, strain elg1, hits give low values",0.988
same,normalized growth,"S. cerevisiae deletion strains, locus YOR184W, strain ser1, hits give low values",0.934
same,normalized growth,"S. cerevisiae deletion strains, locus YOR231W, strain MKK1, hits give low values",0.984
same,normalized growth,"S. cerevisiae deletion strains, locus YOR265W, strain rbl2, hits give low values",0.995
same,normalized growth,"S. cerevisiae deletion strains, locus YOR270C, strain vph1, hits give low values",0.763 (active)
same,normalized growth,"S. cerevisiae deletion strains, locus YOR290C, strain snf2, hits give low values",0.913
same,normalized growth,"S. cerevisiae deletion strains, locus YOR316C, strain cot1, hits give low values",0.968
same,normalized growth,"S. cerevisiae deletion strains, locus YPL051W, strain arl3, hits give low values",0.95
same,normalized growth,"S. cerevisiae deletion strains, locus YPL078C, strain atp4, hits give low values",0.925
same,normalized growth,"S. cerevisiae deletion strains, locus YPL106C, strain sse1, hits give low values",0.947
same,normalized growth,"S. cerevisiae deletion strains, locus YPL240C, strain hsp82, hits give low values",0.999
same,normalized growth,"S. cerevisiae deletion strains, locus YPL256C, strain CLN2, hits give low values",0.965
same,normalized growth,"S. cerevisiae deletion strains, locus YPR119W, strain clb2, hits give low values",0.968
same,normalized growth,"S. cerevisiae deletion strains, locus YPR141C, strain kar3, hits give low values",1.02
same,normalized growth,"S. cerevisiae deletion strains, locus YPR163C, strain tif3, hits give low values",0.977
same,normalized growth,"S. cerevisiae deletion strains, locus YPR167C, strain met16, hits give low values",0.985
same,normalized growth,"S. cerevisiae deletion strains, strain wtn01, hits give low values",0.953
same,normalized growth,"S. cerevisiae strains, strain wild type, hits give low values",1.01
